# Screening data from PubChem.
# Only some compounds are listed: those with a hit (about 4.8% of all), similar ones and a draw of the others.
# Mot1-301 SUMO = blocks SUMOylation pathway, rescuing yeast Mot1-301 growth; S. cerevisiae Mot1-301 growth rescue, ATP luminescence, 38.5C; percent above DMSO median, 100 means doubled; 1% of 320,000 active; growth rescue, % at 18.8 µM;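 active = every valid replicate shows activation above 250% relative to neutral control wells; inactive = the rest, any valid replicate at or below 250%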;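 note: OY570 slx delta 5 strain wells were the positive control but not used for scaling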
# HIF activator = HIF pathway transcriptional activation; U2OS HRE-luciferase reporter, luminescence; normalized: DMSO 0%, desferrioxamine 100%; activation, % at 7.5 µM (by protocol); 0.32% of 300,000 active; AID 1910;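 active = mean activation of at least 10% of the iron chelator positive control signal, with at least half of replicates also reaching 10%; inconclusive = mean and replicate majority disagree about reaching 10%; inactive = mean and most replicates under 10%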
# AI-2 QS modul = modulators of Vibrio harveyi AI-2 quorum sensing system; activity change, % at 7.5 µM; 0.4% of 300,000 active; AID 2094; Vibrio harveyi JMH597 AI-2 luminescence/OD600 ratio, 9 h; hits give low values; strain lacks LuxN and CqsS sensors; 0 = neutral-control median; in the data active = activity change below about -75%, passing the limit was not always enough; inconclusive = no clear call, values can overlap the other calls;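 note: luminescence divided by OD600 gain over 9 h not by final OD600 alone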
# ALR inh = blocks human ALR sulfhydryl oxidase activity; inhibition, % (test concentration not listed); purified ALR, DTT oxidation, H2O2 HRP-luminol luminescence; P55789; 3.8% of 290,000 active;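 active = mean replicate inhibition above about 79%, with every replicate also reaching it, limit read from the data; inconclusive = only one of the two criteria met; inactive = mean below limit and not every replicate reaching it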
# Target sequence (P55789 whole entry, looked up): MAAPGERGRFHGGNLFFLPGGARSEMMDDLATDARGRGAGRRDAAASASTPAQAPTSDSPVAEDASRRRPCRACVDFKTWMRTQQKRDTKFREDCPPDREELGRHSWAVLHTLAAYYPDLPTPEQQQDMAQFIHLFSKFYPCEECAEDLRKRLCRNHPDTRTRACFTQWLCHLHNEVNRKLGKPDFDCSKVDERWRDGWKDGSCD
# The depositor's hits bear a star; ? = inconclusive; . = no result given.
SMILES,Mot1-301 SUMO,HIF activator,AI-2 QS modul,ALR inh
Cc1ccc(NS(=O)(=O)c2ccc(NC(=O)CSc3ccc(Cl)cc3)cc2)c(C)c1,0,0,-6,-4
CC(C(=O)NCCSCc1cccc(Cl)c1)N(c1ccccc1)S(C)(=O)=O (stereo unspecified),-6,1,-10,-48
COc1ccccc1NCC(O)Cn1c2ccccc2c2ccccc21 (stereo unspecified),-2,0,34,87*
O=C(Oc1ccccc1-c1csnn1)c1cccs1,221,0,8,99*
COc1c(C)oc2cc(O)ccc2c1=O,-5,0,11,-2
COc1ccc(N2CCC(CNC(=O)Nc3ccc(OC)cc3OC)C2)cc1 (stereo unspecified),16,0,12,85*
Cc1cc(C)nc(NNC(=O)c2ccccc2O)n1,-6,0,13,95*
CS(=O)(=O)N1N=C(c2cccs2)CC1c1ccccc1 (stereo unspecified),9,0,1,-10
O=C(Nc1nc2ccc(S(=O)(=O)N3CCCCC3)cc2s1)c1ccncc1,-5,0,23,98*
Cc1cccc(OCC(=O)N/N=C/c2ccc(N(C)C)cc2)c1,29,0,8,98*
CC(=O)NC1C(=O)N=C(SCC(=O)Nc2ccc(C(F)(F)F)cc2Cl)NC1=O (stereo unspecified),-7,0,18,98*
CC1CN(c2nc3ccccc3nc2NS(=O)(=O)c2ccccc2)CC(C)O1 (stereo unspecified),-12,.,.,15
COc1ccc(Nc2ccccc2C(=O)O)cc1,3,0,71,99*
OC12CC3C[C@H](C1)C(N1CCOCC1)[C@@H](C3)C2 (stereo partly specified),202,1,13,.
Oc1ccc(/C=N/Nc2cccc3cccnc23)c(O)c1,55,4,17,84*
CCOC(=O)c1c(C)[nH]c2ccc(O)cc12,-2,1,13,34
Cc1ccc(O)c(N=Cc2cc(Cc3ccccc3)cc([N+](=O)[O-])c2O)c1,.,0,32,.
C=CCN1c2ccccc2C(=O)CS1(=O)=O,9,.,.,4
CCOC(=O)c1cc(-c2ccccc2)n(Cc2cc(CC)no2)n1,-2,1,14,.
Cn1c(SCc2ccc(C(=O)Nc3nccs3)cc2)nnc1-c1ccccc1,-8,1,16,39
CC(C)c1onc(C(=O)Nc2sc3c(c2C#N)CCC3)c1[N+](=O)[O-],-18,191*,-1,47
COc1cc(/C=N/NC(=O)c2c(-c3ccccc3)noc2C)ccc1O,-6,0,-7,99*
Cc1ccccc1-n1c(SCC(=O)Nc2c(C)cccc2C)nc(O)cc1=O,-3,2,.,-9
CCN(CC)c1ccc(NC(=O)CN2CCN(CC(=O)Nc3ccccc3F)CC2)cc1,63,-1,29,99*
O=C(COC(=O)COc1ccccc1)Nc1ncc([N+](=O)[O-])s1,8,.,.,96*
SMILES,Mot1-301 SUMO,HIF activator,AI-2 QS modul,ALR inh
O=[N+]([O-])c1cccc(N/N=C/c2cc([N+](=O)[O-])ccc2O)c1,301*,1,19,96*
CC1(C)CC(=O)C(Sc2nnc(-c3ccc(NS(C)(=O)=O)cc3)n2Cc2ccco2)C(=O)C1,-21,.,.,92*
COc1ccc(CNc2nc3ccccc3n2CCN2CCOCC2)cc1,-24,-1,23,94*
CC(=O)Nc1ccc(NC(=O)Cn2cc3c(n2)CCC(C)C3)cc1 (stereo unspecified),.,0,15,.
COc1ccc(/C=C(\CC(=O)O)c2nc3ccccc3s2)cc1O,2,0,23,92*
C/C(=N\NC(=O)CSc1nc2ccccc2o1)c1ccc(O)cc1,60,0,12,99*
CCOC(=O)C1=C(c2ccccc2)Nc2ncnn2C1c1ccc(C(=O)O)cc1 (stereo unspecified),-12,2,1,12
COc1ccc(OC)c(S(=O)(=O)NCC(c2ccc3c(c2)OCO3)N2CCOCC2)c1 (stereo unspecified),-4,-3,13,-4
CC(=O)N1c2ccc(S(=O)(=O)NCCc3ccccc3)cc2CC1C (stereo unspecified),1,18*,5,-1
CCc1c(O)nc(SCC(=O)Nc2ccccc2)n(-c2ccccc2)c1=O,19,0,11,99*
CS(=O)(=O)N1CCc2cc(C(=O)Nc3ccc(O)cc3)ccc21,-10,1,5,99*
CCCOc1ccc2c(c1)C(=NN=C(N)N)c1cc(OCCC)ccc1-2,286*,-1,32,-5
COC(C/C=C\C(=O)[C@H](C)OCc1ccccc1)OC,4,0,4,83*
COc1ccc(CC(=O)NNC(=O)c2ccccc2)cc1OC,-11,.,.,.
Cc1ccc(-n2c(-c3ccco3)n[nH]c2=S)cc1,13,0,-1,88*
CNCCCOc1ccc(C(C)(C)c2ccccc2)cc1,.,0,2,.
Cc1sc2nc(CN3CCC(C)CC3)nc(Cl)c2c1C,24,0,5,97*
CC(C)N(C(=O)c1nn(C)c2c1CSc1ccccc1-2)C1CCCCC1,-3,2,25,-8
S=c1[nH]nc(-c2ccc(Cl)cc2)n1-c1ccc2c(c1)OCCO2,1,0,20,57
Cc1ccc(Sc2nc3ccc(C)cn3c(=O)c2/C=N/O)cc1,5,0,11,99*
Cc1nnc(NC(=O)c2cccc(S(=O)(=O)N3CCOCC3)c2)s1,2,0,17,.
CC(NC(=O)c1cc2c(s1)CS(=O)(=O)C2)c1ccccc1 (stereo unspecified),12,125*,14,-9
O=C(Oc1c(Cl)cc(Cl)c2cccnc12)c1ccco1,218,0,-88*,-6
COc1cc(CCC(=O)OCC(=O)N2CCc3ccccc32)cc(OC)c1OC,-9,-2,19,1
CC(C)CSC1=NSC2=NC(=O)/C(=C\c3coc4ccccc4c3=O)C(=N)N12,-20,0,53,72
CCOc1ccccc1NC(=O)CSc1nc(=O)n(CCN2CCOCC2)c2c1CCCC2,-5,0,7,1
Cc1ccc(-n2c(N)c(C(=O)N3CCN(C)CC3)sc2=S)cc1,-10,0,7,3
O=C1NN(c2cccc(Br)c2)C(=O)/C1=C\c1ccc(O)cc1,-6,0,21,98*
